± gives the uncertainty stated by the source.
What follows are compounds tested on HEK293T-Rex XBP1-RLuc (assay: XBP1-RLuc splicing reporter activation, triplicate, relative to 500 nM thapsigargin (% of thapsigargin); higher = stronger IRE1/XBP1s reporter activation). Details: 6.8 µM; 18 h; screen: confirmation.
Description: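 HEK293T-Rex cells stably expressing the ERSE-firefly luciferase (BiP promoter, ATF6-preferring) or XBP1-splicing Renilla luciferase (IRE1/XBP1s) reporter, 1536-well plates, compound at 6.8 µM for 18 hr at 37 °C; luminescence read […] and expressed as % activation = 100*(compound - median DMSO)/(median 500 nM thapsigargin - median DMSO). Primary screen was single-pass; confirmation screen in triplicate (mean ± SD).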

| SMILES | XBP1-RLuc splicing reporter activation |
| --- | --- |
| Cc1ccc(O)c(NC(=O)c2cc(-c3ccco3)on2)c1 | 19 ± 4.5 |
| Cc1ccc(O)c(NC(=O)c2cc(C3CC3)on2)c1 | 13.9 ± 2.1 |
| Cc1ccc2nc(NC(=O)c3cccc4ccccc34)sc2c1 | 4.94 ± 1.5 |
| COc1ccc(/C=C2\SC(=O)NC2=Nc2ccc(C)cc2)c(OC)c1 | 6.33 ± 0.42 |
| Fc1ccc(-c2nnc3ccc(N4CCN(c5ccccn5)CC4)nn23)cc1 | 38.3 ± 2.6 |
| Nc1nc(Nc2ccc(Cl)cc2)nc2ccccc12 | 8.65 ± 0.74 |
| Oc1ccc(-c2csc(-c3ccccc3)n2)cc1O | 31.3 ± 3.1 |
| CC(C)c1ccc(NC(=O)/C=C/c2ccco2)cc1 | 4 ± 0.68 |
| COc1cccc(/C=N/NC(=O)c2n[nH]c3c2CCCC3)c1 | 2.73 ± 0.56 |
| O=C(Nc1ccccc1O)c1ccc(C(=O)c2ccccc2)cc1 | 10.4 ± 0.77 |
| COc1ccc2oc(=Nc3cc(F)ccc3F)c(C(N)=O)cc2c1 | 4.22 ± 1 |
| O=C(COC(=O)c1ccc(O)c(O)c1)Nc1nc(-c2ccccc2)cs1 | 18.6 ± 3.9 |
| CCOc1ccc(NC(=O)c2ccc3c(c2)OCO3)c([N+](=O)[O-])c1 | -0.432 ± 2.4 |
| Cc1cccc2c1[nH]c1nc(N/N=C\c3c[nH]c4ccccc34)nnc12 | 21.8 ± 1.6 |
| Cc1ccc(O)c(NC(=S)NC(=O)/C=C/c2ccco2)c1 | 1.05 ± 0.43 |
| Cc1nc(-c2ccc(C(=O)Nc3ccc(O)cc3)cc2)cs1 | 19.3 ± 0.19 |
| O=C(/C=C/c1ccccc1)Nc1ccc(Cl)cn1 | 1.96 ± 0.26 |
| Cc1ccc(O)c(-c2cc(C(F)(F)C(F)F)no2)c1 | 13.8 ± 1.5 |
| Nc1ccc2nc(-c3ccc(Br)cc3)[nH]c2c1 | 12.5 ± 2 |
| O=C(CC(=O)Nc1ccc2nc3n(c(=O)c2c1)CCCCC3)NCc1ccco1 | 22.3 ± 2.9 |

| SMILES | XBP1-RLuc splicing reporter activation |
| --- | --- |
| COCCNC(=O)c1cc(-c2cccs2)on1 | 6.38 ± 1.2 |
| O=C1N/C(=C/c2ccc(O)cc2)C(=O)N1c1ccccc1 | 49 ± 4.5 |
| CCCNC(=O)c1cc(-c2cccs2)on1 | 5.97 ± 0.33 |
| O=C1N/C(=C/c2ccc(O)cc2)C(=O)N1c1cccc(Cl)c1 | 61.1 ± 1.4 |
| O=C(N/N=C/c1cccc(O)c1O)c1ccccn1 | 27 ± 0.75 |
| O=c1/c(=C/c2ccc(O)c(O)c2)sc2nc3ccccc3n12 | 6.32 ± 0.52 |
| O=C(Nc1ccccc1O)c1cc2ccccc2o1 | 7.88 ± 0.66 |
| Cc1ccc(/C=N/NC(=O)c2cccc(Cl)c2)cc1 | 0.915 ± 0.53 |
| Cc1cc(C)nc(/N=C(\N)Nc2ccc(OCCC(C)C)cc2)n1 | 101 ± 1.1 |
| Nc1ccc(-c2nc3cc(N)c(Cl)cc3[nH]2)cc1 | 16 ± 1 |
| O=c1[nH]c(/C=C2\C=Nc3ccccc32)c(O)n1-c1cccc(Cl)c1 | 47.9 ± 7.7 |
| O=C(Nc1nc2c(s1)CCCC2)c1cccc2ccccc12 | 3.36 ± 1.8 |
| O=C(N/N=C/c1ccc(Cl)cc1Cl)c1ccc(O)c(O)c1 | 10.6 ± 0.64 |
| C=CCNC(=O)c1sc2nc3cc(C)c(C)cc3cc2c1N | -0.518 ± 1.4 |
| O=C(COC(=O)c1cc(O)c(O)c(O)c1)Nc1ccc(Br)cc1F | 20.18 ± 0.15 |
| COc1cccc(Nc2nc(-c3ccc(OC)c(F)c3)cs2)c1 | 1.64 ± 0.88 |
| OCCNc1nc(Nc2ccc(Cl)c(Cl)c2)nc2ccccc12 | 42.7 ± 1.8 |
| O=C(Nc1ccc2nc(NC(=O)C3CCCCC3)sc2c1)C1CCCCC1 | 6.08 ± 0.7 |
| Oc1cccc(Nc2nc(-c3ccc(O)c(O)c3)cs2)c1 | 17.5 ± 0.67 |
| COc1ccc(/C(C)=N/OC/C(O)=C(\C#N)c2nc3ccccc3[nH]2)cc1OC | 24.6 ± 1.4 |
